High-throughput results from PubChem BioAssay.
IMPase cell inh = IMPase inhibition in cells. P97697. CHO-M1 cells, IP1 accumulation, HTRF TR-FRET ratio. inhibition (IP1 accumulation), % at 46.1 µM. 120,000 tested, under 10 active; active means well fitted curve in the direction sought with a large enough effect in the signal ratio, not every such curve was filed as active; inconclusive means small, poorly fitted or top-dose-only effect, or a change in a side signal; inactive means no such curve, though single readings can be large or run the other way; the % refers to the signal ratio;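 further: cells stimulated with carbachol in lithium chloride buffer; plate controls were DMSO basal wells for no effect and reference inhibitor wells for full effect; higher means more IMPase inhibition seen as more IP1 and lower FRET ratio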
Target sequence (P97697 whole entry, looked up): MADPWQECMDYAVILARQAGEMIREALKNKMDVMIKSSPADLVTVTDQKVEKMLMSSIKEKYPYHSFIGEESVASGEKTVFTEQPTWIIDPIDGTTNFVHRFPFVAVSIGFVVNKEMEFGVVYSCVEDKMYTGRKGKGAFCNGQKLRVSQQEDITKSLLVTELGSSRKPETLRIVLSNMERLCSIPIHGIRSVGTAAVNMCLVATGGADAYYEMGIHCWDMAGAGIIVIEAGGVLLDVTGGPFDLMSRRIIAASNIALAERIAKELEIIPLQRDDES
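Carbachol-driven Gq signalling in CHO-M1 cells (2000/well) generates IP1. Compounds that block IMPase raise IP1 and so reduce the FRET signal from Eu-anti-IP1 and d2-IP1 after a 10 min room-temperature lysis.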
HPGD block = HPGD (human) dehydrogenase inhibition | 4.3% of 150,000 active | purified HPGD, NADH fluorescence kinetic, PGE2 substrate | Potency, µM, without a hit: at the highest dose activity change, negative = inhibition, usual class: inhibitors | P15428; further: potency means the concentration at half of the fitted maximal effect
Target sequence (P15428 whole entry, looked up): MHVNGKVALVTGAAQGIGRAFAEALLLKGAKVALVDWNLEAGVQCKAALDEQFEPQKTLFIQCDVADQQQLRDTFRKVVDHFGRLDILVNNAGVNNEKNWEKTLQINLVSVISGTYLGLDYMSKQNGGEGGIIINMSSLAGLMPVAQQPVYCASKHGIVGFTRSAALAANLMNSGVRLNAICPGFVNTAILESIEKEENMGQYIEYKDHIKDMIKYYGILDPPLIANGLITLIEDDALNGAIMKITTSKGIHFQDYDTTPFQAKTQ
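NADH formation kinetics: reaction with 30 uM PGE2 and 1 mM NAD+ (final), 20 nM enzyme, Tris-HCl pH 8 with Tween 20, after 15 min compound preincubation at room temperature. Fluorescence change, last versus first of five reads.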
ALOX12 inhib = inhibitors of human 12-lipoxygenase (ALOX12). purified 12-hLO, xylenol orange hydroperoxide absorbance. Potency, µM (top dose mostly 57.1 µM), for inactives: at the top dose activity change, negative = inhibition, hits mostly inhibitors. 0.12% of 150,000 active; active means well fitted curve in the direction sought with a large enough effect; inconclusive means small, poorly fitted or top-dose-only effect, or another doubt; inactive means no such curve, though single readings can be large; an effect the other way counts as inactive or inconclusive; further: potency means the concentration at half of the fitted maximal effect; nearly all actives have a fitted effect of over 55% in size
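Lipoxygenase turnover measured by absorbance at 573 and 405 nm after Fe-XO development. Human 12hLO 150 nM, arachidonate 40 uM, pH 7.0 Hepes buffer with detergent; 15 min compound preincubation, 30 min reaction.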
PNC assembly inh = perinucleolar compartment assembly inhibition; PC3M PTB-GFP, PNC prevalence imaging, 16 h; active compounds read low; activity change (PNC), negative = inhibition, % at 10 µM; 3.1% of 140,000 active;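 active means readout at or below -70, meaning at least 70% loss of cells showing the perinucleolar compartment, a nuclear body marking cancer cells; inconclusive means readout between -30 and a set limit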;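 further: plate controls were DMSO wells for no effect and camptothecin positive control wells for full effect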
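Compounds are pinned in duplicate onto adhered PC3M cells stably expressing GFP-tagged PTB and incubated 16 h at 37 C. Cells are then fixed, nuclei stained with Hoechst, and PNC-positive cells counted.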
ALDH1A1 inh = inhibitors of human aldehyde dehydrogenase 1A1 | P00352 | Purified ALDH1A1, NADH fluorescence, propionaldehyde substrate | Potency, µM (series often up to 75.3 µM), without a hit: at the highest dose activity, negative = inhibition, usual class: inhibitors | 7.3% of 220,000 active | AID 1030;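 further: potency means the concentration at half of the fitted maximal effect; plate controls were no enzyme wells and a reference inhibitor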
IMPase Li inh = membrane-permeable IMPase blocker, potentiated with lithium. CHO-M1 cells, IP1 TR-FRET (IP-One), carbachol + lithium. Potency, µM (series often up to 59.4 µM), inactives show at the top dose activity, negative = IMPase inhibition, hits mostly inhibitors. 0.35% of 210,000 active; active means well fitted curve in the direction sought with a large enough effect; inconclusive means small, poorly fitted or top-dose-only effect, or another doubt; inactive means no such curve, though single readings can be large; an effect the other way counts as inactive or inconclusive;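 further: IP1 builds up when IMPase is blocked and the TR-FRET signal falls; potency means the concentration at half of the fitted maximal effect; plate controls were basal vehicle for no effect and high inhibitor control for full effect; nearly all actives have a fitted effect of over 50% in size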
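Steps: plate 2000 CHO-M1 cells per well and culture 16–30 h; add compound and lithium; incubate 30 min, 37C; add d2-IP1 tracer and Eu cryptate anti-IP1 antibody in lysis buffer; read after 10 min at room temperature.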
Starred values were filed as active, the others as inactive; ? = inconclusive; . = no result shown; ! = a repeat was not active; [ ] = remark or other dose. Rows were chosen to be rich in hits. Some 11% of all compounds tested hit in one or more screens of this group. Unless noted, the call rests on the fitted dose curve; in most records, active means well fitted inhibition curve with a large enough effect (not every such curve was filed as active); inconclusive means small, poorly fitted or top-dose-only effect, or another doubt; inactive means no such curve, though single readings can be large or run the other way. Unless noted, on the % scale 0 is the no-effect control and ±100 the full control effect.

SMILES	IMPase cell inh	HPGD block	ALOX12 inhib	PNC assembly inh	ALDH1A1 inh	IMPase Li inh
Cc1cc(C)nc(NC(=O)c2ccc(C)c([N+](=O)[O-])c2)n1	4	6%	4%	?	6%	-12%
COC(=O)N1CC=CC1(C)C(=O)O (stereo not drawn)	.	-6%	-2%	.	5%	-3%
COc1c(F)c(F)c(C(=O)Nc2ccc(-c3nc4ccccc4[nH]3)cc2)c(F)c1F	.	.	.	.	?	-10%
Cc1ccc(C(=O)CNc2ccc(Br)cc2)cc1	0	-24%	7%	47	18µM*	3%[38.3 µM]
COc1cccc(CC(=O)Nc2nc3c(s2)C(=O)CC(C)(C)C3)c1	.	.	.	.	1.3µM*	?
NC(=O)c1sc(=S)n2c1[nH]c(=O)c1sccc12	.	.	.	.	?	4%
COC(=O)C/C=C/C(C)C(OCc1cccc(-c2ccccc2)c1)C1CCCCC1 (stereo not drawn)	.	.	.	.	3%[13.5 µM]	.
Cc1ccc(CNC(=O)CCC2CCCN(C(=O)CCC(F)(F)F)C2)o1 (stereo not drawn)	.	.	.	.	?	-2%
CCCCCN1N=C(C)CC1=O	.	.	.	.	0.63µM*	2%
Cc1ccc(NCCC(=O)c2ccc(Cl)cc2)cc1C	-1	-10%	-1%	-13	2.8µM*	-2%[38.3 µM]
O=C(CSc1nnc(-c2cnccn2)n1Cc1ccco1)c1ccc(Cl)cc1	7	?	-7%	?	?	30%[38.3 µM]
COc1ccc(S(=O)(=O)N2CCC(C(=O)Nc3ccccc3C)CC2)c2cccnc12	2	-18%	3%	-16	22µM*	-13%[38.3 µM]
Cc1ccc(NC(=O)N/C=C/c2ccc(Cl)cc2)cc1	8	-14%	-30%	57	22µM*	-19%[38.3 µM]
CC1CC(C)(C)NC(=O)O1 (stereo not drawn)	-12	-2%	-1%	4	-8%	4%[38.3 µM]
CC1CCN(C(=O)C(C)Sc2nc(-c3ccccc3)cc(C(F)(F)F)n2)CC1 (stereo not drawn)	4	16µM*	-3%	-12	?	27%[38.3 µM]
CN(C)S(=O)(=O)c1ccc(NC(=O)CCNC(=O)c2ccc([N+](=O)[O-])cc2)cc1	.	.	.	.	10µM*	24%
COc1ccc(C2NC(=S)NC(C)=C2C(=O)c2ccccc2)cc1OC (stereo not drawn)	6	-13%	-5%	-86*	11µM*	-2%
Nc1nc2n(n1)C(c1ccc(Cl)cc1)CC(c1ccc(F)cc1)N2 (stereo not drawn)	4	-7%	1%	-119*	2%	7%
CC(C)(C)c1nnc(SCC(=O)c2ccccc2)n(N)c1=O	.	25µM*	-16%	-114*	9%	18%
O=[N+]([O-])c1ccccc1S(=O)(=O)NCc1ccco1	.	.	.	.	0%	1%
COc1cc(C=O)ccc1OCCCCOc1ccccc1[N+](=O)[O-]	.	-26%	-5%	?	5µM*	7%
Oc1ccc(Br)cc1/C=N/Nc1nc(N2CCCCC2)nc(N2CCOCC2)n1	.	.	.	.	5%	15%
CC1=C(/C=C/C(C)=C/C=C/C(C)=C/C(=O)O)C(C)(C)CCC1O (stereo not drawn)	.	.	.	.	6.3µM*	18%
COc1cccc(-c2nc(S(=O)(=O)c3ccc(C)cc3)c(N3CCCCC3)o2)c1	1	.	.	.	.	.
COC(=O)[C@@H]1CCCN1C(=O)[C@@H](C)CO	.	.	.	.	-4%[13.5 µM]	.
CO/N=C(/C(=O)NC1C(=O)N2C(C(=O)O)=C(COC(N)=O)CSC12)c1ccco1 (stereo not drawn)	.	-13%	-4%	.	1%	7%
O=C(O)C(F)(F)C(F)(F)C(F)(F)C(F)(F)C(=O)O	.	-11%	1%[11.4 µM]	.	17%[13.5 µM]	2%
O=C(CSc1nnc(Cc2ccccc2)n1-c1ccc(F)cc1)N1CCOCC1	11	7%	5%	15	-62%	31%[38.3 µM]
